This note sets out measurements from PubChem BioAssay (NCATS).

Assay [1] concerns the target Transient receptor potential cation channel subfamily V member 1 (Homo sapiens) (UniProt Q8NER1). The experiment in a line: HTS Assay for Compounds that Act as Enhancers of the Vanilloid Receptor 1 (AID 488979). Note: 0% is about no effect. Put shortly: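 TRPV1-expressing cells loaded with Fluo-8 calcium dye; compounds added and calcium influx read kinetically for 3 min (agonist phase), then capsaicin at EC20 added and read 2 min more for enhancement. Fluorescence ex 480/em 520 nm.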

The target of assay [2] is Thyrotropin receptor (Homo sapiens) (UniProt P16473). The experiment in a line: qHTS Assay for Antagonists of the Thyroid Stimulating Hormone Receptor (AID 488980). Note: series mostly up to about 58 µM; 0% is about no effect. Put shortly: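 Inhibition of TSH-stimulated cAMP accumulation was quantified by homogeneous time-resolved FRET in TSHR-transfected HEK293 cells. Agonist: TSH, 4 nM final (EC80).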
(Quantitative high-throughput screening tests each substance at several concentrations.)

Assay [3] has as its target D(1A) dopamine receptor (Homo sapiens) (UniProt P21728). The experiment in a line: HTS Assay for Allosteric Agonists of the Human D1 Dopamine Receptor: Primary Screen for Potentiators (AID 488982). Note: 0% is about no effect. The gist of the method: (§1)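 Tetracycline-induced HEK293 T-REx cells force-coupled to calcium signalling were incubated overnight at 30 C and dye-loaded at room temperature. Calcium flux over 180 s after compound addition flagged agonists; a further 180 s read after EC20 dopamine flagged potentiators.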

The nature of assay [4]: Validation screen for small molecules that induce genotoxicity in human embryonic kidney (HEK293T) cells expressing luciferase-tagged ELG1 (AID 493106). Note: potency is the fitted concentration of half-maximal effect. Put shortly: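 Reporter-gene quantitative HTS in HEK293T cells carrying luciferase-tagged ELG1, whose level climbs under genotoxic stress. Compound exposure lasts 16 hr at 37 °C before luciferase detection.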
For assay [5], the target named is Thyrotropin-releasing hormone receptor (Homo sapiens) (UniProt P34981). The experiment in a line: qHTS for Small Molecule Agonists and Allosteric Enhancers of Human TRH Receptor: Validation Screen for Agonists (AID 493127;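 active = calcium activation more than 3 SD above the typical response in the agonist read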;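 note: intracellular calcium rise by fluo-8 fluorescence before TRH EC20 addition; 0% is about no effect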). As to conditions: TRH receptor agonist cell assay; at 2 µM; stronger effect = higher value. Put shortly:
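Gq-coupled calcium mobilization in TRHR cells after compound addition, monitored kinetically with fluo-8 dye on an FDSS reader.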

Assay [6] is described as follows: Nrf2 qHTS screen for inhibitors: Validation (AID 493153; active = well fitted inhibition curve with a large enough effect in the main read-out, with a control signal flat, not every such curve was filed as active). The settings on record: Potency: luciferase luminescence; viability change: measured here: cytotoxicity max response. Put shortly: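 Dose-response validation uses reporter A549 cells with firefly luciferase under an antioxidant response element. Compounds stay on cells 18-24 h at 37°C, and luminescence indicates Nrf2-driven transcription.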

Assay [7] has as its target Peptidyl-prolyl cis-trans isomerase NIMA-interacting 1 (Homo sapiens) (UniProt Q13526). The experiment in a line: qHTS Validation Assay to Find Inhibitors of Pin1 (AID 504536; active = well fitted inhibition curve with a large enough effect in the polarisation, with a control signal flat, not every such curve was filed as active; the % refers to the polarisation;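 note: 0% = full Pin1 enzyme wells and -100% = no-enzyme wells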). Put shortly:
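Fluorescence polarization competition: compounds (titration) displace HiFluor-488-labeled Pin1-1b peptide from Pin1 (0.3 uM final) in pH 7.5 HEPES buffer with DTT, 10 min at room temperature; %Activity normalized to no-enzyme wells, curves fitted.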

Assay [8] addresses Phosphoglycerate kinase, glycosomal (Trypanosoma brucei brucei) (UniProt P07378). The experiment in a line: qHTS Validation Assay to Find Inhibitors of Phosphoglycerate Kinase (AID 504547).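 Note: control wells lack PGK and mark full inhibition.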 The gist of the method: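 Substrate/PGK mix plus compound; reaction started with GAPDH (100nM final) to form 1,3-BPG; 60 min RT; Kinase-Glo Plus 10 min; luminescence. TEA 100mM pH 7.6, MgCl2 5mM, Tween-20 0.01%.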

Assay [9] addresses phosphoglycerate mutase (Leishmania major) (UniProt Q4Q090). The experiment in a line: qHTS Validation Assay to Find Inhibitors of Phosphoglycerate Mutase (AID 504548).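 Note: end-point luminescence from Kinase-GloPlus after the PGAM reaction; series mostly up to about 58 µM; % is set by controls: 0 for no effect and ±100 for the full control effect.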 As to conditions: Potency: inhibition qHTS. Put shortly: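 Inhibition of L. major PGAM was assessed by Kinase-GloPlus luminescence following a 45-minute room-temperature reaction with enzyme at 1.25nM final.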

Assay [10] addresses D(1A) dopamine receptor (Homo sapiens) (UniProt P21728). The experiment in a line: HTS Assay for Allosteric Agonists of the Human D1 Dopamine Receptor: Primary Screen for Antagonists (AID 488983).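 Note: calcium flux response to an EC80 dopamine challenge measured with no-wash dye; % is set by controls: 0 for no effect and ±100 for the full control effect; nearly all actives have a fitted effect of over 65% in size.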 The gist of the method: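 Screening of inducible HEK293 T-REx D1 cells: compound first, EC80 dopamine 180 s later, each phase read kinetically for calcium over 180 s.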
A short description of assay [11]: qHTS for Inhibitors of Cell Surface uPA Generation: Validation Assay (AID 493164).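 Note: RAW 264.7 macrophage cells exposed to compound for 18 h; 0% is about no effect.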 Put shortly: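 RAW 264.7, 4000 cells/well, o/n plating; cpd 7-pt 1:5 dilution 2.45 nM–38.3 uM final; 18 h, 37 C/5% CO2; ATP-Lite, 5 s luminescence exposure.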
For assay [12], the target named is Galactokinase (Homo sapiens) (UniProt P51570). The experiment in a line: qHTS Validation Assay for Inhibitors of Human Galactokinase (GALK) (AID 493189). Note: 0% is about no effect. Put shortly:
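Enzyme activity is inferred from ATP consumption: human GALK phosphorylates galactose (100 uM) using 35 uM ATP for 1 h at room temperature, and luciferase-based Kinase-Glo Plus reports unconsumed ATP.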

Assay [13] in a line: Validation screen for small molecules that induce DNA re-replication in SW480 colon adenocarcinoma cells (AID 504364). Note: 0% is about no effect. Put shortly:
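Cells are treated 48 hr with test compound, stained 40 min with Hoechst at 37 C, and scanned for nuclear fluorescence; compounds inducing re-replication increase nuclei with elevated intensity.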

Assay [14] has as its target Ubiquitin carboxyl-terminal hydrolase 1 (Homo sapiens) (UniProt O94782). The experiment in a line: Inhibitors of USP1/UAF1: Pilot qHTS (AID 504865). Note: nearly all actives have a fitted effect of over 35% in size. Note: potency is the fitted concentration of half-maximal effect. Put shortly: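 Enzyme-free wells gave the negative control, while test wells held 1nM USP1/UAF1 preincubated with compound for 15 min at room temperature. Ub-Rho at 150nM final started the reaction, and fluorescence at 480/540 nm was recorded kinetically.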

Assay [15] in a line: qHTS for Inhibitors of ATXN expression: Validation of Cytotoxic Assay (AID 588349).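 Note: cells exposed to compound for 72 hr; % is set by controls: 0 for no effect and ±100 for the full control effect.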 Put shortly:
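HEK293, compound dose series, 72 hr / 37 degrees C; viability via CellTiter Glo (intracellular ATP).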

The nature of assay [16]: qHTS for Inhibitors of ATXN expression: Validation (AID 588378). Note: series mostly up to about 57 µM; % is set by controls: 0 for no effect and ±100 for the full control effect; nearly all actives have a fitted effect of over 75% in size. Put shortly: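 After a 2 h attachment and 24 h compound incubation, HEK293-ATXN2-FFLuc wells are read for fluorescence at 405 nm excitation/525 nm emission as a viability measure, then for Bright-Glo luminescence reflecting ATXN2 expression.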
The target of assay [17] is D(1A) dopamine receptor (Homo sapiens) (UniProt P21728). The experiment in a line: HTS Assay for Allosteric Agonists of the Human D1 Dopamine Receptor: Primary Screen for Agonists (AID 488981). Note: 0% is about no effect. Put shortly:
as §1

Assay [18] deals with ATPase family AAA domain-containing protein 5 (Homo sapiens) (UniProt Q96QE3). The experiment in a line: Validation screen for small molecules that inhibit ELG1-dependent DNA repair in human embryonic kidney (HEK293T) cells expressing luciferase-tagged ELG1 (AID 493107).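 Note: cells co-treated with the DNA-damaging agent 5-fluorouridine alongside compound; series mostly up to about 46 µM; % is set by controls: 0 for no effect and ±100 for the full control effect; inhibitors lower the ELG1-luciferase luminescence signal; nearly all actives have a fitted effect of over 70% in size.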 Put shortly:
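Quantitative HTS in HEK293T cells carrying luciferase-tagged ELG1, stimulated with 5-fluorouridine alongside compound for 16 hr. Loss of luciferase signal marks inhibition of ELG1 response.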

SMILES strings stand for the structures. Results filed as inconclusive are left out. Activity calls are given as the source filed them. Unless noted, calls come from the whole dose curve; as a rule, active = well fitted curve in the direction sought with a large enough effect; inconclusive = small, poorly fitted or top-dose-only effect, or another doubt; inactive = no such curve, though single readings can be large; an effect the other way counts as inactive or inconclusive.

Sequence of Galactokinase (Homo sapiens) (P51570 whole entry, looked up): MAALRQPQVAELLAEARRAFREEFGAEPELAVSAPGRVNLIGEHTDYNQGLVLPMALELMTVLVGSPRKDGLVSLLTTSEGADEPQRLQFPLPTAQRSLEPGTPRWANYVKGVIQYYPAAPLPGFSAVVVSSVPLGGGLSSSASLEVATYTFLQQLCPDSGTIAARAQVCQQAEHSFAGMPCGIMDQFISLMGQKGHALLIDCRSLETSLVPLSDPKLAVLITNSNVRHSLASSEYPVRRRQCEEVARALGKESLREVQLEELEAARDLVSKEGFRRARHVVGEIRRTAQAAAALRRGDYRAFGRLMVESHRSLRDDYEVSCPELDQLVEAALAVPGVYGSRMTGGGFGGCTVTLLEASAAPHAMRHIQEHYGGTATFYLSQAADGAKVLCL
Sequence of D(1A) dopamine receptor (Homo sapiens) (P21728 whole entry, looked up): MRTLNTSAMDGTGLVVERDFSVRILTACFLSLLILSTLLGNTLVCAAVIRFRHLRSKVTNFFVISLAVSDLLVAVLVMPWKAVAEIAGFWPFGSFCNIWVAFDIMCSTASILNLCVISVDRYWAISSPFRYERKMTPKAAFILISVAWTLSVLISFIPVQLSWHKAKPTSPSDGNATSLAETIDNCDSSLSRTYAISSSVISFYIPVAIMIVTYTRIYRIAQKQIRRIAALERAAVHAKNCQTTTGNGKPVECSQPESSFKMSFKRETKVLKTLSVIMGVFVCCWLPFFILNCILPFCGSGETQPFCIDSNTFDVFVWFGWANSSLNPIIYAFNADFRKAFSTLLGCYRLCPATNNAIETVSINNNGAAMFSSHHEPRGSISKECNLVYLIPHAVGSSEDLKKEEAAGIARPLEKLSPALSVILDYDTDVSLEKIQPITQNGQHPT
Sequence of phosphoglycerate mutase (Leishmania major) (Q4Q090 1-553): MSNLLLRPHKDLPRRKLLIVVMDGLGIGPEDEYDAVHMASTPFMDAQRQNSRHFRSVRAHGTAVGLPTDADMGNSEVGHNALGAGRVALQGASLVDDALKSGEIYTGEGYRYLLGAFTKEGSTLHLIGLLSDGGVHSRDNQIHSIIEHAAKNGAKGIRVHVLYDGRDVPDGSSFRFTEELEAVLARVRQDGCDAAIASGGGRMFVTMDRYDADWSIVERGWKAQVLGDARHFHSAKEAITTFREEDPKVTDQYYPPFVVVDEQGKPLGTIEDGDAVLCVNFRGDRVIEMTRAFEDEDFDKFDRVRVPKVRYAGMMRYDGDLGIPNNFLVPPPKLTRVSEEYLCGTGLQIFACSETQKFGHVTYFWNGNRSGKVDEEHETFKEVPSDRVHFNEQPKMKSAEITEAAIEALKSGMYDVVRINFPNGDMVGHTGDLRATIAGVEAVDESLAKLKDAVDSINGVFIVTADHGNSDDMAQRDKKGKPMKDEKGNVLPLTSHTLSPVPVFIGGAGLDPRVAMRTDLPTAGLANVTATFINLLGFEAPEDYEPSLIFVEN
Sequence of Phosphoglycerate kinase, glycosomal (Trypanosoma brucei brucei) (P07378 whole entry, looked up): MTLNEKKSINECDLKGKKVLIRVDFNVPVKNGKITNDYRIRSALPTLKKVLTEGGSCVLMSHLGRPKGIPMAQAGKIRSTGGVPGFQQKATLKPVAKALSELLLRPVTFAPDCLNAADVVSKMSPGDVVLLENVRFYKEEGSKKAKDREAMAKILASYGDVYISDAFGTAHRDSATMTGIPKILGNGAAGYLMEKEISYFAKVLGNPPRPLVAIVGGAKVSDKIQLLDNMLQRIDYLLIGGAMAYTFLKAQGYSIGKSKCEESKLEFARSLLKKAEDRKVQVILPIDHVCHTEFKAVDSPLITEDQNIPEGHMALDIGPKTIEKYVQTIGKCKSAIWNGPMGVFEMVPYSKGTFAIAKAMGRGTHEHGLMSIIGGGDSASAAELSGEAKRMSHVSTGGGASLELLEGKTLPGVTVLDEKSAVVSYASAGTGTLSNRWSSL
Sequence of ATPase family AAA domain-containing protein 5 (Homo sapiens) (Q96QE3 whole entry, looked up, the tested form may be a part): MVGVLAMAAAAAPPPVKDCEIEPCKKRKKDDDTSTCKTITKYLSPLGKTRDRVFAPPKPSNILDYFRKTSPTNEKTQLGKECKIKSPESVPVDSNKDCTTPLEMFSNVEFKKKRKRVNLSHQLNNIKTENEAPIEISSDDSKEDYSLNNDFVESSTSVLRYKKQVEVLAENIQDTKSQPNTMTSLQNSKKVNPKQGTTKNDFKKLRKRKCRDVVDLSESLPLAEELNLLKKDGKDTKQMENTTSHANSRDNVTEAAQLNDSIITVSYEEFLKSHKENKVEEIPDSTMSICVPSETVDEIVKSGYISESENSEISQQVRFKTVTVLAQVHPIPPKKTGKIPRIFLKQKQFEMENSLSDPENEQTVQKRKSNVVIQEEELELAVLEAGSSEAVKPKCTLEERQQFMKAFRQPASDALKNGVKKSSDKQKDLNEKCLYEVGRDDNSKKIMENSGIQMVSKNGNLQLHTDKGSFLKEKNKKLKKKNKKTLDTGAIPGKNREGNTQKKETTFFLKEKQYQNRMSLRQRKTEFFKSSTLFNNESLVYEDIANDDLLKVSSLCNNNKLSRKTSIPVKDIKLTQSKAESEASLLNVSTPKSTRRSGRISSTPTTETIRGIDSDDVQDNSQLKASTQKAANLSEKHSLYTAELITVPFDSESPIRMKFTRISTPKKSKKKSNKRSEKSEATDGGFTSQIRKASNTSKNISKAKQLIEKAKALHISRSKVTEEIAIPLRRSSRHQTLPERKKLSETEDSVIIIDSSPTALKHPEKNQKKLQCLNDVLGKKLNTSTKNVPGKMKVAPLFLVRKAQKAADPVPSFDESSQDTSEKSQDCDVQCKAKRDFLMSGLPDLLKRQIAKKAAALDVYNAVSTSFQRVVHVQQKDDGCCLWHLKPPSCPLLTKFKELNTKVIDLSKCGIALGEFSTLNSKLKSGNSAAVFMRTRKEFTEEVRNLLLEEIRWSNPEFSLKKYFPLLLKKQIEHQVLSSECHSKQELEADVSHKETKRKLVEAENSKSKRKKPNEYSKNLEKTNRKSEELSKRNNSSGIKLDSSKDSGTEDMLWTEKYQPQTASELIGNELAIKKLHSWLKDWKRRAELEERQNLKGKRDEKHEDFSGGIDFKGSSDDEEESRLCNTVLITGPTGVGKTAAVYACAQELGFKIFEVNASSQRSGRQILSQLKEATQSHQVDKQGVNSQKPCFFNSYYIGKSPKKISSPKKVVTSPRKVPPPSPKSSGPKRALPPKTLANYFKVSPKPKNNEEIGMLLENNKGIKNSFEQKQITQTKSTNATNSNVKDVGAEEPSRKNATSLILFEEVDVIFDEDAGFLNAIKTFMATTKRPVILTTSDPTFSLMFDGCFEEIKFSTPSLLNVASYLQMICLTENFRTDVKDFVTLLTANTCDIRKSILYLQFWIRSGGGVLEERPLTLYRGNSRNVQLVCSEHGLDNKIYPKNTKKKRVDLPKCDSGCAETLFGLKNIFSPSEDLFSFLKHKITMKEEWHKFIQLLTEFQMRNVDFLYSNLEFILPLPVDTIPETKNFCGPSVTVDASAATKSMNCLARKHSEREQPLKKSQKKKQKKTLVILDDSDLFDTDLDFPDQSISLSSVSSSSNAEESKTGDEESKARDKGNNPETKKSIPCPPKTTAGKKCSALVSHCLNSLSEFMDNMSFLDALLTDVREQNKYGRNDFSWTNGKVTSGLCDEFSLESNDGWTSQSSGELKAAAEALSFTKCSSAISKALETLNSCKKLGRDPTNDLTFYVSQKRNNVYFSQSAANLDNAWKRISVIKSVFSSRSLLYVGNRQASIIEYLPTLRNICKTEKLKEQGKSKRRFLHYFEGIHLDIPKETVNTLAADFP
Sequence of Thyrotropin-releasing hormone receptor (Homo sapiens) (P34981 whole entry, looked up): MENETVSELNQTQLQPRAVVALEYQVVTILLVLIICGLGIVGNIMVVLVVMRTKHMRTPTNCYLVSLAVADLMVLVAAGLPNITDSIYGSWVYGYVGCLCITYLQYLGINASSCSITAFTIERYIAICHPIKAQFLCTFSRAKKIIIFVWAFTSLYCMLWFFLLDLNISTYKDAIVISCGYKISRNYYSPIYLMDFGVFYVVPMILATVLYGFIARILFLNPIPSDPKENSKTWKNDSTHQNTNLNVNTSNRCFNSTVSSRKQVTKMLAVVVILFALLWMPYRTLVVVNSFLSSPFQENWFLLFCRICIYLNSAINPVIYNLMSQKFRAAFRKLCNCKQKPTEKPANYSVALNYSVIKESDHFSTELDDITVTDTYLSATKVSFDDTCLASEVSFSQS
Sequence of Peptidyl-prolyl cis-trans isomerase NIMA-interacting 1 (Homo sapiens) (Q13526 whole entry, looked up): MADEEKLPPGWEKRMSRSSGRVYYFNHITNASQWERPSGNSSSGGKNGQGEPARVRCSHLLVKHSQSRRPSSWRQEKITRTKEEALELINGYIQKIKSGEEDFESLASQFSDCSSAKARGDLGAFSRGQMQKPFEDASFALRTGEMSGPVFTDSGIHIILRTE
Sequence of Ubiquitin carboxyl-terminal hydrolase 1 (Homo sapiens) (O94782 whole entry, looked up): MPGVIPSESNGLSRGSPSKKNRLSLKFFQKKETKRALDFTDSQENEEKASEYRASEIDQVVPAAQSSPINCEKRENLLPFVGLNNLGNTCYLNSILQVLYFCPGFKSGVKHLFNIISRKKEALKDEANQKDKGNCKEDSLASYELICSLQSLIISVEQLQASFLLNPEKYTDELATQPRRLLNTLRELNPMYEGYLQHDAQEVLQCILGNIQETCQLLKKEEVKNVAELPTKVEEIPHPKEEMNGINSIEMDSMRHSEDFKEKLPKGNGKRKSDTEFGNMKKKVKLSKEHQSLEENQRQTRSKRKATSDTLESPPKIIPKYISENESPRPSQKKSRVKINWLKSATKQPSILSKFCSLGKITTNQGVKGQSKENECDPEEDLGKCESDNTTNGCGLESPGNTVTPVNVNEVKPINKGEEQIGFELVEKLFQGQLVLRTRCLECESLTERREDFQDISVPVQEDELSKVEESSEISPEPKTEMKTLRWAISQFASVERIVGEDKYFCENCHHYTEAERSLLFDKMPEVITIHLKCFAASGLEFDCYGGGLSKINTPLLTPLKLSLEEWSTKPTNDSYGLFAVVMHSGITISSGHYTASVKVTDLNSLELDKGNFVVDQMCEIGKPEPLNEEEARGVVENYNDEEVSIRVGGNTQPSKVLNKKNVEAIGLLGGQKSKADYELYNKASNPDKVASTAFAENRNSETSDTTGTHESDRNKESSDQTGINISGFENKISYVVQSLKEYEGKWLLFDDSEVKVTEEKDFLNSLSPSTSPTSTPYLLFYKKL

`C=CCN1CCc2c(cc(O)c(O)c2Br)[C@@H](c2ccccc2)C1`: the outcome in assay [1] and in assay [2] was inactive. Moreover, the Potency result in [3], in assay [4], in assay [6], in assay [7], in assay [8] and in [9] was “inactive” in each case. Also, in assay [5], the activation was -5.81% (inactive). Moreover, the viability change in assay [6] is -6.77%.

For the compound `CC1=C(/C=C/C(C)=C/C=C/C(C)=C\C(=O)O)C(C)(C)CCC1`, the result in [1] and in assay [11] was inactive. Also, the Potency entry in [3], in assay [10], in assay [4], in assay [6], in assay [12] and in assay [13] was “inactive” each time. Also, the Potency result in assay [8], in assay [9], in assay [14], in assay [15] and in [16] was “inactive” throughout. Also, the activation in assay [5] was 0.75% (inactive). The viability change in assay [6] came to 8.59%.

In the case of `O=C(O)Cc1c[nH]c2ccc(O)cc12`, the result in assay [2] and in [11] was inactive. Besides, the Potency entry in [17], in [3], in [10], in [4], in [18] and in assay [6] was “inactive” each time. Further, the Potency result in [12], in assay [13], in [7], in assay [8], in assay [9] and in assay [14] was “inactive” in each case. The Potency entry in [16] was “inactive”. Also, the activation in [5] was -0.188% (inactive). Besides, the viability change in [6] is 0.136%.

Regarding `Nc1ccc(-c2ccc3ccccc3n2)cc1`, the outcome in [2] and in assay [11] was inactive. Also, the Potency result in [17], in [3], in assay [10], in assay [6], in [12] and in assay [7] was “inactive” throughout. For the same compound, the Potency result in [8], in [9], in assay [14], in [15] and in assay [16] was “inactive” each time. In [4], the Potency was 2.59 µM (active). For the same compound, in assay [5], the activation is 4% (inactive). For the same compound, the viability change in assay [6] was -6.75%.

Consider `O=C1Nc2ccc(I)cc2/C1=C/c1cc(Br)c(O)c(Br)c1`, for which the outcome in assay [1], in [2] and in assay [11] was inactive. Also, the Potency result in assay [3], in assay [4], in [18], in assay [12], in assay [8] and in assay [9] was “inactive” each time. For the same compound, the Potency entry in assay [16] was “inactive”. Besides, in assay [5], the activation is 8.19% (inactive). For the same compound, the Potency in assay [14] was 44.7 µM (active).

As to `OCC1NCC(O)C(O)C1O` (stereo not given), the call in assay [2] and in [11] was inactive. The Potency result in [17], in assay [3], in assay [10], in assay [4], in [18] and in assay [6] was “inactive” in each case. The Potency result in assay [12], in assay [13], in [7], in assay [8], in assay [9] and in assay [14] was “inactive” each time. Besides, the Potency entry in assay [15] and in [16] was “inactive” in each case. Also, the activation in assay [5] is 0.938% (inactive). The viability change in [6] is -2.29%.

`CC1C(=O)N(C)C(=O)c2nc[nH]c21` (stereo not given): the result in [2] was inactive. Moreover, the Potency entry in [17], in assay [3], in assay [10], in assay [4], in [18] and in assay [6] was “inactive” in each case. Besides, the Potency result in assay [12], in assay [13], in [7], in [8], in assay [9] and in assay [14] was “inactive” each time. The Potency entry in assay [15] and in assay [16] was “inactive” each time. Also, the activation in assay [5] was 1.25% (inactive). Further, in [6], the viability change is -0.209%.
